# Measurements reported in PMC11062922 (Nature Chemical Biology, 2023).
# Where two headings read alike, the source gives them in different places.
# What was measured:
# Design in all cases: species or system human, MV4-11 + K-562 + COLO205 + SK-N-BE2 + OVCAR-8
# ERBB3 = details: read-out: apparent Kd, compound concentrations: 100 nM and 1000 nM (sheet 'Samples'), n = 1
# CDK7 = details: read-out: apparent Kd, n = 1
# ERCC2 = details: read-out: apparent Kd, n = 1
# PKN3 = details: read-out: apparent Kd, n = 1
# ADCK3 = details: read-out: apparent Kd, compound concentrations: 100 nM and 1000 nM (sheet 'Samples'), n = 1
# CDK4 = details: read-out: apparent Kd, compound concentrations: 100 nM and 1000 nM (sheet 'Samples'), n = 1
# LIMK1 = details: read-out: apparent Kd, n = 1
# STK10 = details: read-out: apparent Kd; compound concentrations:100 nM and 1000 nM (sheet 'Samples'); n = 1
# NUAK1 = details: read-out: apparent Kd; compound concentrations:100 nM and 1000 nM (sheet 'Samples'); n = 1
# ACVR2B = details: read-out: apparent Kd, compound concentrations: 100 nM and 1000 nM (sheet 'Samples'), n = 1
# SIK3 = details: read-out: apparent Kd, compound concentrations: 100 nM and 1000 nM (sheet 'Samples'), n = 1
# MAPK10 = details: read-out: apparent Kd; compound concentrations:100 nM and 1000 nM (sheet 'Samples'); n = 1
# MAPK11 = details: read-out: apparent Kd; compound concentrations:100 nM and 1000 nM (sheet 'Samples'); n = 1
# TAOK1 = details: read-out: apparent Kd, n = 1
# AURKA = details: read-out: apparent Kd; compound concentrations:100 nM and 1000 nM (sheet 'Samples'); n = 1
# PYGL = details: read-out: apparent Kd; compound concentrations:100 nM and 1000 nM (sheet 'Samples'); n = 1
# SYK = details: read-out: apparent Kd; compound concentrations:100 nM and 1000 nM (sheet 'Samples'); n = 1
# EPHB3 = details: read-out: apparent Kd; compound concentrations: 100 nM and 1000 nM (sheet 'Samples'), CATDS: 6.3203902610818402E-2; n = 1
# [1] = compound concentrations:100 nM and 1000 nM (sheet 'Samples')
smiles,measurement,setting,value
N#Cc1cnc2cc(-c3cnc(CNCCN4CCOCC4)s3)ccc2c1Nc1ccc(Oc2ccccc2)cc1 [GW664114X],potency estimated from few doses,ERBB3; CATDS: 9.1270292154097404E-2,0.245 µM
CN(C)Cc1ccc(-c2ccc3c(Nc4ccc(Oc5ccccn5)cc4)ccnc3c2)o1 [GW567148X],potency estimated from few doses,"CDK7; compound concentrations: 100 nM and 1000 nM (sheet 'Samples'), CATDS: 2.45792325734666E-2",0.573 µM
same,potency estimated from few doses,"ERCC2; compound concentrations: 100 nM and 1000 nM (sheet 'Samples'), CATDS: 2.5327932043398099E-2",0.534 µM
same,potency estimated from few doses,"PKN3; compound concentrations: 100 nM and 1000 nM (sheet 'Samples'), CATDS: 1.7061922393971401E-2",1.73 µM
CC(=O)c1c(-c2ccncc2)[nH]c(-c2ccncc2)c1C [GW493036X],potency estimated from few doses,PKN3; [1],1.07 µM
CC(=O)N1CCN(c2ccc(Nc3nccc(-c4sc(C(C)C)nc4-c4cccc(NS(=O)(=O)c5ccccc5)c4)n3)cn2)CC1 [GSK1645872A],potency estimated from few doses,ADCK3; CATDS: 3.3548638845590201E-2,0.57 µM
same,potency estimated from few doses,CDK4; CATDS: 2.3530905499939799E-2,1.53 µM
same,potency estimated from few doses,"LIMK1; compound concentrations: 100 nM and 1000 nM (sheet 'Samples'), CATDS: 9.09760903229518E-2",0.111 µM
CS(=O)(=O)Cc1ccc(Nc2nccc(-c3c(-c4cccc(NC(=O)c5c(F)cccc5F)c4)nn4ccccc34)n2)cc1 [GSK323543A],potency estimated from few doses,"ERCC2; compound concentrations: 100 nM and 1000 nM (sheet 'Samples'), CATDS: 6.1110797752593003E-2",1.57 µM
COc1cc2ncn(-c3cc(OCc4ccncc4)c(C(N)=O)s3)c2cc1OC [GSK336313A],potency estimated from few doses,STK10,1.93 µM
COc1cc2ncn(-c3cc(OCCCc4ccccc4)c(C(N)=O)s3)c2cc1OC [GSK205189A],potency estimated from few doses,CDK7; [1],0.0791 µM
same,potency estimated from few doses,ERCC2; [1],0.0399 µM
same,potency estimated from few doses,NUAK1,1.77 µM
Fc1cc(Cl)ccc1Nc1ccnc2cc(-c3ccc(CN4CCOCC4)o3)ccc12 [GW560109X],potency estimated from few doses,ACVR2B; CATDS: 7.2197051902398501E-2,0.673 µM
same,potency estimated from few doses,SIK3; CATDS: 5.0355620048332002E-2,1.91 µM
CNc1nccc(-c2c(-c3ccc(F)cc3)ncn2C2CCN(C)CC2)n1 [SB-222903],potency estimated from few doses,MAPK10,0.976 µM
same,potency estimated from few doses,MAPK11,1.08 µM
CN1CCN(c2ccc(Nc3nc(N)c(C(=O)c4ccc5c(c4)OCCO5)s3)cc2)CC1 [RO0505124-000],potency estimated from few doses,ADCK3; CATDS: 0.21536092464867401,0.935 µM
Fc1ccc(-c2c(-c3ccncc3)[nH]c3nccnc23)cc1 [RO1155697-000],potency estimated from few doses,MAPK10,0.869 µM
same,potency estimated from few doses,PKN3; [1],0.0311 µM
same,potency estimated from few doses,TAOK1; [1],1.15 µM
COc1cc2ncn(-c3cc(OCc4cccs4)c(C(N)=O)s3)c2cc1OC [GSK312948A],potency estimated from few doses,STK10,0.109 µM
Nc1nc(N)c2nc(-c3ccccc3)[nH]c2n1 [SKF-12778],potency estimated from few doses,AURKA,1.11 µM
same,potency estimated from few doses,MAPK10,0.925 µM
same,potency estimated from few doses,PYGL,1.64 µM
same,potency estimated from few doses,SYK,1.85 µM
Cc1ccc(O)cc1Nc1ccnc2ccc(C(C)(C)C)cc12 [GW856805X],potency estimated from few doses,ACVR2B; CATDS: 2.76899291361602E-2,1.25 µM
same,potency estimated from few doses,EPHB3,0.0317 µM
CN1CCc2ccc(Nc3nccc(-c4c(-c5cccc(NC(=O)c6c(F)cccc6F)c5)nc5ccccn45)n3)cc2C1.Cl [GSK1010829B],potency estimated from few doses,"TAOK1; compound concentrations: 100 nM and 1000 nM (sheet 'Samples'), CATDS: 4.1687643746907199E-2",0.83 µM
CS(=O)(=O)c1ccc(-c2cnc(N)c(C(=O)Nc3ccccc3)n2)cc1 [VE-821],potency estimated from few doses,ADCK3; CATDS: 0.149033723356022,1.37 µM
Cl.Cn1c(=O)c(Cc2ccc(F)cc2F)cc2cnc(NC3CCOCC3)nc21 [RO3308757-001],potency estimated from few doses,CDK7; [1],0.331 µM
same,potency estimated from few doses,ERCC2; [1],0.239 µM
same,potency estimated from few doses,MAPK10,0.886 µM
CC(C)c1nc(-c2ccc(F)c(NS(=O)(=O)c3c(F)cccc3F)c2)c(-c2ccnc(Nc3ccc(N4CCOCC4)nc3)n2)s1 [GSK1804250A],potency estimated from few doses,LIMK1; [1],0.125 µM
CC(C)c1nc(-c2cccc(NS(=O)(=O)c3c(F)cccc3F)c2)c(-c2ccnc(Nc3ccc(N4CCOCC4)nc3)n2)s1.Cl [GSK1723980B],potency estimated from few doses,CDK4; CATDS: 1.44710084593789E-2,1.81 µM
same,potency estimated from few doses,"LIMK1; compound concentrations: 100 nM and 1000 nM (sheet 'Samples'), CATDS: 8.5923205073472897E-2",0.0369 µM
same,potency estimated from few doses,SIK3; CATDS: 1.4935731096458E-2,1.52 µM
CC(C)c1nc(-c2cccc(NS(=O)(=O)c3c(F)cccc3F)c2F)c(-c2ccnc(Nc3ccc(N4CCOCC4)nc3)n2)s1 [GSK2008607A],potency estimated from few doses,"LIMK1; compound concentrations: 100 nM and 1000 nM (sheet 'Samples'), CATDS: 3.4604855317968697E-2",0.358 µM
COc1cc2nccc(Nc3ccc(Oc4ccccc4)cc3)c2cc1OC.Cl [GI261656A],potency estimated from few doses,ERBB3; CATDS: 4.9978680002658399E-2,0.623 µM
